Here are results for 5 molecules from PubChem BioAssay (NCI).

Among the test systems are NCI-H23 lung; NCI-H226 lung; NCI-H322M lung; HOP-62 NSCLC; NCI-H460 lung; HOP-92 NSCLC; NCI-H522 lung; A549/ATCC NSCLC; 786-0 renal; COLO 205 colon; DU-145 prostate; K-562 leukemia; MALME-3M melanoma; MDA-MB-231 breast; RXF 393 renal; SF-268 CNS; SF-295 CNS; SF-539 CNS; UACC-257 melanoma; M14 melanoma.
What all share (experiment): NCI-60 one-dose screen, 48 h (100 = growth as untreated, 0 = no growth, -100 = all killed)
Common to all, as to settings: 10 µM unless noted

Values joined by “and” are separate entries in the source; they are usually repeats but may differ in a detail not shown here. Equal values may be shown once. Compounds without any hit were thinned out: in the full panel of roughly 83,000, 20% have a hit.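 Note: values are percent growth. 100 is the growth of untreated cells, values between 100 and 0 indicate rising inhibition; between -100 and 0 indicates cell death.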 Active and inactive are the calls of the source. Rule for the calls: active = growth percent below 10; inactive = the rest.

As for `CCCCCc1cc[n+](CC(=O)c2ccccc2)cc1`, the growth with NCI-H23 lung was 96.6% (inactive) and 92.6% (inactive); in the assay with NCI-H226 lung, 96.8% (inactive) and 89% (inactive); in the assay with NCI-H322M lung it was 92.4% (inactive) and 96% (inactive); in the assay with HOP-62 NSCLC it was 90.5% (inactive) and 108% (inactive); in the assay with NCI-H460 lung it was 76.7% (inactive) and 95.4% (inactive); with HOP-92 NSCLC, 67.7% (inactive). Also, the growth in the assay with NCI-H522 lung is 95% (inactive) and 99.3% (inactive); in the assay on A549/ATCC NSCLC it was 84.1% (inactive) and 101% (inactive); in the assay on 786-0 renal it was 97% (inactive) and 96.3% (inactive); in the assay on COLO 205 colon it was 87.3% (inactive) and 101% (inactive); in the assay on DU-145 prostate, 105% (inactive) and 110% (inactive); in the assay with K-562 leukemia it was 113% (inactive) and 104% (inactive). Moreover, the growth is 100% (inactive) and 108% (inactive) in the assay on MALME-3M melanoma; 104% (inactive) and 106% (inactive) in the assay on MDA-MB-231 breast; 98.6% (inactive) and 110% (inactive) with RXF 393 renal; 103% (inactive) and 107% (inactive) in the assay on SF-268 CNS; 94.1% (inactive) in the assay with SF-295 CNS; 96.3% (inactive) and 102% (inactive) in the assay with SF-539 CNS. For the same molecule, the growth with UACC-257 melanoma is 99% (inactive) and 106% (inactive); in the assay on M14 melanoma it was 100% (inactive).
Consider `O=COCCCc1ccccc1`, for which the growth with NCI-H23 lung is 109% (inactive); in the assay with NCI-H226 lung, 95.4% (inactive); in the assay with NCI-H322M lung, 104% (inactive); with HOP-62 NSCLC, 86.4% (inactive); in the assay on NCI-H460 lung, 107% (inactive); with HOP-92 NSCLC, 84.9% (inactive). The growth is 80.5% (inactive) in the assay on NCI-H522 lung; 83.7% (inactive) with A549/ATCC NSCLC; 105% (inactive) in the assay on 786-0 renal; 106% (inactive) in the assay with COLO 205 colon; 112% (inactive) with DU-145 prostate; 104% (inactive) with K-562 leukemia. Moreover, the growth in the assay with MALME-3M melanoma was 106% (inactive); in the assay with MDA-MB-231 breast it was 100% (inactive); in the assay on RXF 393 renal, 108% (inactive); with SF-268 CNS, 103% (inactive); with SF-295 CNS it was 106% (inactive); in the assay on SF-539 CNS, 102% (inactive). The growth with UACC-257 melanoma was 86.5% (inactive); in the assay with M14 melanoma, 105% (inactive).
Consider `Cc1nc(Nc2ccc(Cl)cc2)c2cnn(-c3ccccc3)c2n1`, for which the growth with NCI-H23 lung was 97.3% (inactive); with NCI-H226 lung, 96.6% (inactive); with NCI-H322M lung, 104% (inactive); in the assay on HOP-62 NSCLC it was 108% (inactive); with NCI-H460 lung, 103% (inactive); in the assay with HOP-92 NSCLC it was 95.4% (inactive). For the same molecule, the growth with NCI-H522 lung was 105% (inactive); with A549/ATCC NSCLC it was 110% (inactive); with 786-0 renal it was 103% (inactive); in the assay on COLO 205 colon, 102% (inactive); with DU-145 prostate, 107% (inactive); in the assay with K-562 leukemia it was 113% (inactive). In addition, the growth in the assay on MALME-3M melanoma was 90.3% (inactive); in the assay on MDA-MB-231 breast, 111% (inactive); in the assay on RXF 393 renal, 93.6% (inactive); in the assay on SF-268 CNS it was 99.8% (inactive); in the assay with SF-295 CNS, 97.1% (inactive); in the assay with SF-539 CNS, 99.9% (inactive). Moreover, the results for the growth in the assay on UACC-257 melanoma and in the assay on M14 melanoma were 101% (inactive) and 100% (inactive), respectively.
On to `Cc1cc2nc3ccc(=[N+](C)C)cc-3sc2cc1N`, for which the growth was 21.7% (inactive) with NCI-H23 lung; 43.3% (inactive) and 58.9% (inactive) with NCI-H226 lung; 22.6% (inactive) and 38.3% (inactive) in the assay with NCI-H322M lung; 0.425% (active) and 42.7% (inactive) with HOP-62 NSCLC; 6.67% (active) and 7.84% (active) in the assay on NCI-H460 lung; 43.1% (inactive) and 8.68% (active) with HOP-92 NSCLC. Besides, the growth in the assay with NCI-H522 lung was -55.4% (active) and 13% (inactive); in the assay with A549/ATCC NSCLC, 6.81% (active) and 7.05% (active); in the assay on 786-0 renal, 39.4% (inactive) and 35.9% (inactive); with COLO 205 colon it was -68.6% (active) and -23.5% (active); in the assay on DU-145 prostate, 3.25% (active) and -41.6% (active); in the assay with K-562 leukemia, 7.3% (active). The growth with MALME-3M melanoma is -47.8% (active) and -3.68% (active); with MDA-MB-231 breast it was -18.8% (active) and -10.4% (active); in the assay on RXF 393 renal, 51.6% (inactive) and 36% (inactive); with SF-268 CNS, -8.64% (active) and -29.4% (active); in the assay on SF-295 CNS, 4.64% (active) and 15.1% (inactive); in the assay on SF-539 CNS, -39.6% (active) and 3.1% (active). Besides, the growth in the assay on UACC-257 melanoma is 24.9% (inactive) and 61.4% (inactive); in the assay on M14 melanoma, -26.3% (active) and 8.5% (active).
Regarding `CC(=O)Oc1cc(C(C)C)c(OCCN(C)C)cc1C`, the growth with NCI-H23 lung was 99.8% (inactive) and 105% (inactive); in the assay on NCI-H226 lung it was 120% (inactive) and 103% (inactive); in the assay with NCI-H322M lung, 102% (inactive) and 105% (inactive); with HOP-62 NSCLC, 110% (inactive) and 97.1% (inactive); with NCI-H460 lung, 115% (inactive) and 103% (inactive); with HOP-92 NSCLC it was 107% (inactive). The growth in the assay on NCI-H522 lung was 112% (inactive) and 115% (inactive); in the assay with A549/ATCC NSCLC, -83.3% (active) and 99.8% (inactive); in the assay on 786-0 renal it was 99.6% (inactive) and 104% (inactive); in the assay on COLO 205 colon, 114% (inactive) and 108% (inactive); with DU-145 prostate, 124% (inactive) and 118% (inactive); with K-562 leukemia, 115% (inactive) and 124% (inactive). Also, the growth is 97.5% (inactive) and 106% (inactive) in the assay with MALME-3M melanoma; 103% (inactive) and 112% (inactive) in the assay with MDA-MB-231 breast; 112% (inactive) and 101% (inactive) with RXF 393 renal; 112% (inactive) and 109% (inactive) in the assay with SF-268 CNS; 103% (inactive) and 92% (inactive) in the assay on SF-295 CNS; 112% (inactive) and 99.6% (inactive) with SF-539 CNS. Moreover, the growth was -91.1% (active) and 97.5% (inactive) in the assay on UACC-257 melanoma; 99.8% (inactive) in the assay on M14 melanoma.
